# Measurements from PubChem BioAssay (Tox21).
# Records with an inconclusive call do not appear. A call without a number means that no potency is given here. Calls of active or inactive are those of the source. Calls come from the whole dose curve; as a rule, active = well fitted cell-killing curve with a large enough effect in the repeat runs; inconclusive = weak or mixed curves, or effect the other way; inactive = no such curve, though single readings can be large or run the other way.
# Assay: qHTS assay to identify small molecule agonists of the estrogen receptor alpha (ER-alpha) signaling pathway in the presence of an antagonist - cell viability counter screen (AID 1259386);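 note: cells exposed to compounds for 22 h at 37 °C before the viability read; nearly all actives have a fitted effect of over 30% in size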
# Conditions: VM7Luc4E2 viability, CellTiter-Fluor fluorescence, 22 h; series mostly up to 92.4 µM
# Text: National Center for Advancing Translational Sciences [NCATS]
# NIH Chemical Genomics Center [NCGC]
# U.S. Environmental Protection Agency [EPA]
# National Institutes of Environmental Health Sciences [NIEHS]
# National Toxicology Program [NTP]
# U.S. Food and Drug Administration [FDA]
# Estrogen receptor (ER), a member of nuclear hormone receptor plays an important role in development, metabolic homeostasis and reproduction. Two subtypes of ER, ER-alpha and ER-beta, have similar expression patterns with some uniqueness in both types. Endocrine disrupting chemicals (EDCs) and their interactions with steroid hormone receptors like ER causes disruption of normal endocrine function. Therefore, it is important to understand the effect of environmental chemicals in ER signaling pathway. For identifying ER agonists, VM7Luc4E2 cell line has been used in the current assay.
# VM7Luc4E2 cell line (provided by Denison MS, University of California) endogenously expresses full-length ER-alpha and is stably transfected with a plasmid containing four estrogen responsive elements (ERE) upstream of a luciferase reporter gene. This current screening for measuring luciferase reporter gene activity using VM7Luc4E2 cells against Tox21 10K library collection is a confirmation study on agonist mode screening in presence of ER-antagonist (ICI-182,780) at 10.0nM final concentration. The cytotoxicity of the compounds was tested in parallel by measuring the cell viability using CellTiter-Fluor assay system (Promega, Madison, WI) in the same wells.
# Tox21 Assay Protocol Summary:
# VM7Luc4E2 cells were cultured in phenol red free assay medium containing 10% charcoal stripped FBS for 5 days prior to the assay. The cells were dispensed at 4,000 cells in 4uL of assay medium per well into white wall/solid-bottom 1536-well plates (Corning Life Sciences, Corning, NY) using a Multidrop Combi (Thermo Fisher Scientific Inc., Waltham, MA) dispenser. After the assay plates were incubated at 37C and 5% CO2 for 24hr, 1uL of 10.0nM (final concentration) ICI-182,780 or assay buffer was added using two separate tips of Flying Reagent Dispenser (FRD, Aurora Discovery, San Diego, CA). Then 23nL of compounds dissolved in DMSO at 15 concentrations and positive controls or DMSO only was transferred to the assay plates by a Pintool station (Wako, San Diego, CA). The assay plates were incubated at 37C and 5% CO2 for 22hr. After 21hr incubation at 37C, 1uL/well CellTiter-Fluor reagent (Promega Corporation, Madison, WI) was added to each well using FRD and after 1hr incubation at 37C and 5% CO2, the fluorescence signal was measured on ViewLux plate reader (PerkinElmer, Shelton, CT).
# Potency is the fitted concentration of half-maximal effect.
Structure (SMILES),Potency,"activity change, negative = cytotoxicity"
Oc1ccccc1F,inactive,–
O=C1C=CC(=O)O1,inactive,–
CCOC(=O)CS,inactive,–
CCCCCCCCc1ccc(S(=O)(=O)O)cc1,inactive,–
CN(C)CCOc1ccccc1Cc1ccccc1,inactive,–
O=[N+]([O-])c1nccn1CO[C@@H](CO)[C@H](O)CO,inactive,–
CC1=CC(=O)CC(C)(C)C1=O,inactive,–
CCCCCCCCCC#N,inactive,–
O=C(O)[C@@H](O)[C@H](O)[C@H](O)[C@@H](O)C(=O)O,inactive,–
COC(=O)c1ccc(OC)cc1,inactive,–
CC1CN(c2ccccc2)NC1=O (stereo not given),inactive,–
NC(Cc1ccc(F)cc1)C(=O)O (stereo not given),–,2.6% [at 8.39 µM] (inactive)
FC(F)(F)C(F)(F)C(F)(F)C(F)(F)C(F)(F)C(F)(F)C(F)(F)C(F)(F)Br,inactive,–
O=C1CCN(c2ccccc2)N1,inactive,–
CC(C)S,inactive,–
CC(CNC1CCCCC1)OC(=O)c1ccccc1 (stereo not given),inactive,–
CC1=NN(c2cc(Cl)c(S(=O)(=O)O)cc2Cl)C(=O)C1N=Nc1ccc(S(=O)(=O)O)cc1 (stereo not given),61.1 µM (active),–
O=C(CC(=O)C(F)(F)F)c1ccccc1,inactive,–
CCOC(=O)C1CC(=O)C(=C(O)C2CC2)C(=O)C1 (stereo not given),inactive,–
Cc1c(N)cccc1N,inactive,–

Structure (SMILES),Potency,"activity change, negative = cytotoxicity"
O=C(O)[C@@H]1CSCN1,inactive,–
C=CC1CO1 (stereo not given),inactive,–
CCCCCCOc1ccc(N)cc1,inactive,–
CC/C=C\CCOC(=O)CCCCC,inactive,–
O=C1CCC(C2CCCCC2)CC1,inactive,–
CC(C)NC[C@@H](O)COc1cccc2ccccc12,inactive,–
CC(=O)OC1C2(C)CCC(C2)C1(C)C (stereo not given),inactive,–
CN(C)CC[C@@H](c1ccc(Cl)cc1)c1ccccn1,inactive,–
Nc1ccc(Oc2ccc(N)c(N)c2)cc1,54.5 µM (active),–
CC/C=C\CCOC(=O)C(C)C,inactive,–
CO[C@@]1(NC(=O)CSCC#N)C(=O)N2C(C(=O)O)=C(CSc3nnnn3C)CS[C@@H]21,inactive,–
COC(=O)c1ccc2cc(C(=O)OC)ccc2c1,–,-3.99% [at 19 µM] (inactive)
NNS(=O)(=O)c1ccc(Oc2ccc(S(=O)(=O)NN)cc2)cc1,inactive,–
CC(=O)N[C@@H](CC(C)C)C(=O)O,inactive,–
CN(CC1(C)CCCO1)S(=O)(=O)c1ccc(Cl)c(S(N)(=O)=O)c1 (stereo not given),inactive,–
O=C(O)c1cccc(Cl)c1Cl,inactive,–
CN(CCCN1c2ccccc2CCc2ccccc21)CC(=O)c1ccc(Cl)cc1,inactive,–
C[C@]12C(=O)OC(=O)[C@H]1[C@H]1C=C[C@@H]2C1,inactive,–
CCOC(=O)NCCC[Si](OCC)(OCC)OCC,inactive,–
COc1cc(C)ccc1C(C)C,inactive,–
